Source: the supplement of paper PMC12024424
Structures can show the parent of a compound that is named as a salt.

System: Staphylococcus aureus Sa2 (MRSA, cystic fibrosis isolate)
Test: growth reduction vs untreated control (OD550); higher = stronger antibacterial activity
Settings: 0.1 mM; 24 h
Method: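 Single-dose screen of the MedChem Express Drug Repurposing Library (0.1 mM, 1% DMSO) against planktonic MRSA S. aureus Sa2 (CF isolate) in TSB in 96-well plates, 37 °C aerobic, 24 h. Assays were run in triplicate and repeated twice.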

Row | Compound | growth reduction [%]
1 | Cc1cc2c(cc1CC(=O)c1sccc1S(=O)(=O)Nc1onc(C)c1Cl)OCO2 [Sitaxsentan (sodium)] | 98
2 | NCCCC[C@H](NC(=O)[C@@H](NC(=O)[C@H](Cc1c[nH]c2ccccc12)NC(=O)[C@H](CCCCN)NC(=O)[C@H](CCCCN)NC(=O)[C@H](Cc1c[nH]c2ccccc12)NC(=O)[C@H](Cc1c[nH]c2ccccc12)NC(=O)[C@H](CCCCN)NC(=O)[C@@H](N)CCCCN)C(c1ccccc1)c1ccccc1)C(N)=O | 100
3 | Cc1ccc(-c2c(C(=O)CCl)n(CCCO)c3ncnc(N)c23)cc1 | 99.8
4 | Clc1ccccc1C(c1ccccc1)(c1ccccc1)n1ccnc1 [Clotrimazole] | 100
5 | Cc1c(Cl)c(C)[n+]([O-])c(Cl)c1-c1noc(-c2cc(O)c(O)c([N+](=O)[O-])c2)n1 [Opicapone] | 99.2
6 | Cc1ccc(C(=O)N(CCCN)[C@@H](c2nc3cc(Cl)ccc3c(=O)n2Cc2ccccc2)C(C)C)cc1 [Ispinesib] | 100
7 | C1=N/C2=N/c3ccc(OCCN4CCCC4)c(c3)COC/C=C/COCc3cccc(c3)C(=C1)N2 [Pacritinib] | 100
8 | Fc1ccc(C(c2ccc(F)cc2)N2CCN(C/C=C/c3ccccc3)CC2)cc1 [Flunarizine (dihydrochloride)] | 94.4
9 | Cc1cc(C2CCCCC2)n(O)c(=O)c1 [Ciclopirox] | 99.3
10 | Cc1noc(-c2ccc(-c3ccc(C4(C(=O)O)CC4)cc3)cc2)c1NC(=O)O[C@H](C)c1ccccc1 | 100
11 | CCN(C/C=C\c1ccc(C2CCCCC2)c(Cl)c1)C1CCCCC1 | 100
12 | O=C(NC1CCN(CCCCC2(C(=O)NCC(F)(F)F)c3ccccc3-c3ccccc32)CC1)c1ccccc1-c1ccc(C(F)(F)F)cc1 [Lomitapide] | 100
13 | CCCCCc1ccc(C=CC(=O)Nc2ccccc2C(=O)O)cc1 [N-(p-amylcinnamoyl) Anthranilic Acid] | 100
14 | CN1C(=O)[C@@H](NC(=O)c2n[nH]c(Cc3ccccc3)n2)COc2ccccc21 | 90.3
15 | CCCCc1oc2ccc(NS(C)(=O)=O)cc2c1C(=O)c1ccc(OCCCN(CCCC)CCCC)cc1 [Dronedarone (Hydrochloride)] | 92.6
16 | CC[C@@]1(O)C[C@H](O[C@H]2C[C@H](N(C)C)[C@H](O[C@H]3C[C@H](O)[C@H](O[C@H]4CCC(=O)[C@H](C)O4)[C@H](C)O3)[C@H](C)O2)c2c(cc3c(c2O)C(=O)c2c(O)cccc2C3=O)[C@H]1C(=O)OC [Aclacinomycin A hydrochloride] | 100
17 | CCCc1nc2c(C)cc(-c3nc4ccccc4n3C)cc2n1Cc1ccc(-c2ccccc2C(=O)O)cc1 [Telmisartan] | 91.8
18 | O=C(CCCCCCNC(=O)c1cnc(N(c2ccccc2)c2ccccc2)nc1)NO [Ricolinostat] | 100
19 | C[C@@H]1CCc2ncc(F)cc2[C@H]2CCCN2c2ccn3ncc(c3n2)C(=O)N1 [Selitrectinib] | 96.9
20 | C[C@H](Nc1cc(-c2cnn(C)c2)cc(Nc2cnccn2)n1)c1ccc(F)cc1 [Ilginatinib] | 100

Row | Compound | growth reduction [%]
21 | C#C[C@]1(O)CC[C@H]2[C@@H]3CCc4cc(OC)ccc4[C@H]3CC[C@@]21C [Mestranol] | 92.6
22 | CCN(CC)CCOc1ccc(C(=C(Cl)c2ccccc2)c2ccccc2)cc1 [Clomiphene (citrate)] | 100
23 | CCN1CCN(Cc2ccc(-c3cc4c(N[C@H](C)c5ccccc5)ncnc4[nH]3)cc2)CC1 | 100
24 | CN(Cc1cnc2nc(N)nc(N)c2n1)c1ccc(C(=O)N[C@@H](CCC(=O)O)C(=O)O)cc1 [Methotrexate] | 94.1
25 | OC(c1cc(C(F)(F)F)nc2c(C(F)(F)F)cccc12)C1CCCCN1 (stereo not given) [Mefloquine (hydrochloride)] | 100
26 | O=C(NCc1ccc(Oc2ccccc2)cc1)c1nc(-c2cc(Br)c(O)c(Br)c2)no1 | 95.3
27 | CS(=O)(=O)c1ccc([C@@H](O)[C@@H](CF)NC(=O)C(Cl)Cl)cc1 [Florfenicol] | 100
28 | CCN(CC)CC#CCOC(=O)C(O)(c1ccccc1)C1CCCCC1 (stereo not given) [Oxybutynin (chloride)] | 94.3
29 | CCCCCCCCCCCCCCCC[N+](C)(C)CCN(Cc1ccc(OC)cc1)c1ncccn1 [Thonzonium (bromide)] | 100
30 | Cc1cccc(/C=N/Nc2cc(N3CCOCC3)nc(OCCc3ccccn3)n2)c1 [Apilimod (mesylate)] | 97.4
31 | Cc1cc(O[C@@H](CCC(F)(F)F)c2ccc(C(=O)NCCC(=O)O)cc2)cc(C)c1-c1ccc(C(C)(C)C)cc1 [Adomeglivant] | 100
32 | CCCCCCCCOc1ccccc1C(=O)Nc1ccc(C(=O)OCC[N+](C)(CC)CC)cc1 [Otilonium (bromide)] | 100
33 | CC(C)COc1ccc(CNC(=O)N(Cc2ccc(F)cc2)C2CCN(C)CC2)cc1 [Pimavanserin] | 100
34 | Cc1cnc(NC(=O)Nc2cc(Br)c(C)cc2OC[C@@H]2CNCCO2)cn1 [Rabusertib] | 100
35 | O=C(NCC12CC3CC(CC(C3)C1)C2)c1cc(CCCNCCCO)ccc1Cl [AZD9056 (hydrochloride)] | 100
36 | O=C(O)C1(c2ccc(-c3ccc(Cl)c(Cl)c3)c(F)c2)CC1 [Itanapraced] | 100
37 | CSc1ccc(C(=O)/C=C/c2cc(C)c(OC(C)(C)C(=O)O)c(C)c2)cc1 [Elafibranor] | 91.6
38 | CCCCCCCCCCCCCCCCOP(=O)([O-])OCC[N+](C)(C)C [Miltefosine] | 100
39 | N[C@@H]1CC[C@@H](c2ccc(Cl)c(Cl)c2)c2ccccc21 [Dasotraline (hydrochloride)] | 100
40 | Oc1c(Br)cc(Br)c2cccnc12 [Broxyquinoline] | 100
